In all, about 5,500 compounds went through this assay and about 2,000 (36%) were called active. About 18% were inconclusive and are not listed. Rule as the data show it: active = normalized growth mostly below about 0.91 (no sharp cut-off); inconclusive = no clear call, values can overlap the other calls; inactive = mostly above about 0.92. The list shows a part of the results.
Test: chemical genetic growth profiling, strain panel (AID 1159580);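 also: tested at 20 µM; growth read once vehicle control cultures reached saturation at 30 °C; 1 = growth at the plate median or of vehicle wells; lower values mean less growth of the strain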
Details: growth OD

Measured: normalized growth

CC[C@H]1OC(=O)[C@H](C)[C@@H](O[C@H]2C[C@@](C)(OC)[C@@H](O)[C@H](C)O2)[C@H](C)[C@@H](O[C@@H]2O[C@H](C)C[C@H](N(C)C)[C@H]2O)[C@](C)(O)C[C@@H](C)[C@@H]2N[C@@H](COCCOC)O[C@H]([C@H]2C)[C@]1(C)O
inactive: S. cerevisiae deletion strains, locus YJR075W, strain HOC1, hits give low values 1.05 | S. cerevisiae deletion strains, locus YKL009W, strain mrt4, hits give low values 1.03 | S. cerevisiae deletion strains, locus YKL068W, hits give low values 1 | S. cerevisiae deletion strains, locus YKL085W, strain MDH1 (second series), hits give low values 0.976 | S. cerevisiae deletion strains, locus YKL085W, strain MDH1, hits give low values 0.976 | S. cerevisiae deletion strains, locus YKL160W, strain elf1, hits give low values 1 | S. cerevisiae deletion strains, locus YKR001C, strain vps1, hits give low values 1.01 | S. cerevisiae deletion strains, locus YKR026C, strain gcn3, hits give low values 0.987 | S. cerevisiae deletion strains, locus YKR091W, strain srl3, hits give low values 0.997 | S. cerevisiae deletion strains, locus YLL001W, strain dnm1, hits give low values 0.991 | S. cerevisiae deletion strains, locus YLL026W, hits give low values 0.984 | S. cerevisiae deletion strains, locus YLL041C, strain sdh2, hits give low values 0.986 | S. cerevisiae deletion strains, locus YLR027C, strain aat2, hits give low values 0.991 | S. cerevisiae deletion strains, locus YLR039C, strain RIC1, hits give low values 0.982 | S. cerevisiae deletion strains, locus YLR058C, strain SHM2, hits give low values 1.02 | S. cerevisiae deletion strains, locus YLR102C, strain apc9, hits give low values 1.01 | S. cerevisiae deletion strains, locus YLR113W, strain HOG1, hits give low values 1.04 | S. cerevisiae deletion strains, locus YLR221C, strain rsa3, hits give low values 0.993 | S. cerevisiae deletion strains, locus YLR258W, strain gsy2, hits give low values 1 | S. cerevisiae deletion strains, locus YLR262C, strain YPT6 (second series), hits give low values 0.985 | S. cerevisiae deletion strains, locus YLR262C, strain YPT6, hits give low values 1.01 | S. cerevisiae deletion strains, locus YLR268W, strain sec22, hits give low values 0.999 | S. cerevisiae deletion strains, locus YLR320W, strain mms22, hits give low values 0.991 | S. cerevisiae deletion strains, locus YLR330W, strain CHS5, hits give low values 1.01 | S. cerevisiae deletion strains, locus YLR342W, strain FKS1 (second series), hits give low values 1.02 | S. cerevisiae deletion strains, locus YLR342W, strain FKS1, hits give low values 0.992 | S. cerevisiae deletion strains, locus YLR357W, strain rsc2, hits give low values 0.958 | S. cerevisiae deletion strains, locus YLR370C, strain arc18, hits give low values 0.989 | S. cerevisiae deletion strains, locus YLR371W, strain rom2, hits give low values 1 | S. cerevisiae deletion strains, locus YLR384C, strain iki3, hits give low values 0.993 | S. cerevisiae deletion strains, locus YLR418C, strain cdc73, hits give low values 0.996 | S. cerevisiae deletion strains, locus YML016C, strain PPZ1, hits give low values 1.01 | S. cerevisiae deletion strains, locus YML032C, strain rad52, hits give low values 0.999 | S. cerevisiae deletion strains, locus YML120C, strain ndi1, hits give low values 0.997 | S. cerevisiae deletion strains, locus YML124C, strain tub3, hits give low values 1 | S. cerevisiae deletion strains, locus YMR058W, strain fet3, hits give low values 0.997 | S. cerevisiae deletion strains, locus YMR078C, strain ctf18, hits give low values 1.01 | S. cerevisiae deletion strains, locus YMR125W, strain sto1, hits give low values 0.992 | S. cerevisiae deletion strains, locus YMR129W, hits give low values 1 | S. cerevisiae deletion strains, locus YMR205C, strain PFK2, hits give low values 0.969 | S. cerevisiae deletion strains, locus YMR223W, strain ubp8, hits give low values 1.02 | S. cerevisiae deletion strains, locus YMR231W, strain pep5, hits give low values 0.993 | S. cerevisiae deletion strains, locus YMR263W, strain SAP30, hits give low values 1.03 | S. cerevisiae deletion strains, locus YMR307W, strain GAS1, hits give low values 0.919 | S. cerevisiae deletion strains, locus YNL067W, strain RPL9B, hits give low values 1.04 | S. cerevisiae deletion strains, locus YNL071W, strain lat1, hits give low values 0.999 | S. cerevisiae deletion strains, locus YNL128W, strain TEP1, hits give low values 1.02 | S. cerevisiae deletion strains, locus YNL183C, strain NPR1, hits give low values 0.96 | S. cerevisiae deletion strains, locus YNL209W, strain ssb2, hits give low values 0.988 | S. cerevisiae deletion strains, locus YNL233W, strain BNI4, hits give low values 1.03 | S. cerevisiae deletion strains, locus YNL248C, strain rpa49, hits give low values 0.975 | S. cerevisiae deletion strains, locus YNL250W, strain rad50, hits give low values 1.01 | S. cerevisiae deletion strains, locus YNL271C, strain bni1, hits give low values 1.01 | S. cerevisiae deletion strains, locus YNL298W, strain CLA4, hits give low values 1 | S. cerevisiae deletion strains, locus YNL307C, strain MCK1, hits give low values 1 | S. cerevisiae deletion strains, locus YNL322C, strain KRE1 (second series), hits give low values 0.995 | S. cerevisiae deletion strains, locus YNR049C, strain mso1, hits give low values 0.989 | S. cerevisiae deletion strains, locus YNR052C, strain pop2, hits give low values 1.01 | S. cerevisiae deletion strains, locus YOL006C, strain TOP1, hits give low values 1.09 | S. cerevisiae deletion strains, locus YOL012C, strain htz1 1.56 | S. cerevisiae deletion strains, locus YOL147C, strain pex11, hits give low values 1 | S. cerevisiae deletion strains, locus YOR001W, strain rrp6, hits give low values 0.986 | S. cerevisiae deletion strains, locus YOR061W, strain CKA2, hits give low values 1.02 | S. cerevisiae deletion strains, locus YOR069W, strain VPS5, hits give low values 1.01 | S. cerevisiae deletion strains, locus YOR070C, strain gyp1, hits give low values 0.999 | S. cerevisiae deletion strains, locus YOR080W, strain dia2, hits give low values 0.995 | S. cerevisiae deletion strains, locus YOR083W, strain WHI5, hits give low values 0.996 | S. cerevisiae deletion strains, locus YOR106W, strain vam3, hits give low values 0.999 | S. cerevisiae deletion strains, locus YOR136W, strain idh2, hits give low values 1 | S. cerevisiae deletion strains, locus YOR144C, strain elg1, hits give low values 1.01 | S. cerevisiae deletion strains, locus YOR184W, strain ser1, hits give low values 1 | S. cerevisiae deletion strains, locus YOR231W, strain MKK1, hits give low values 1.02 | S. cerevisiae deletion strains, locus YOR265W, strain rbl2, hits give low values 0.996 | S. cerevisiae deletion strains, locus YOR270C, strain vph1, hits give low values 0.978 | S. cerevisiae deletion strains, locus YOR290C, strain snf2, hits give low values 0.981 | S. cerevisiae deletion strains, locus YOR316C, strain cot1, hits give low values 1.01 | S. cerevisiae deletion strains, locus YPL051W, strain arl3, hits give low values 1.01 | S. cerevisiae deletion strains, locus YPL078C, strain atp4, hits give low values 0.995 | S. cerevisiae deletion strains, locus YPL106C, strain sse1, hits give low values 0.978 | S. cerevisiae deletion strains, locus YPL240C, strain hsp82, hits give low values 0.989 | S. cerevisiae deletion strains, locus YPL256C, strain CLN2, hits give low values 1.01 | S. cerevisiae deletion strains, locus YPR119W, strain clb2, hits give low values 1.01 | S. cerevisiae deletion strains, locus YPR141C, strain kar3, hits give low values 1.01 | S. cerevisiae deletion strains, locus YPR163C, strain tif3, hits give low values 1.02 | S. cerevisiae deletion strains, locus YPR167C, strain met16, hits give low values 0.996 | S. cerevisiae deletion strains, strain wtn01, hits give low values 1 | S. cerevisiae strains, strain wild type, hits give low values 1.02

Reference: PubChem BioAssay AID1159580 (chemical genetic matrix, 2015)
